A short description of the assay: molecules binding r(CAG) RNA repeats, late stage dose response, late-stage follow-up, biochemical, fluorescence, dose response, powder samples (AID 720651). Conditions: r(CAG) RNA TO-PRO-1 dye displacement.

Some of the results follow. Calls of active or inactive are those of the source. The rule behind the calls is not given here.

The IC50 is the concentration that inhibits the measured activity by half.

In the case of `Cc1noc(NS(=O)(=O)c2ccc(NC(=O)c3oc4ccc(F)cc4c3C)cc2)c1C`, the IC50 is 1260 nM (active).

The record behind these values is PubChem BioAssay AID720651 (The Scripps Research Institute Molecular Screening Center, 2013).
